The subject of experiment [1] is Staphylococcus aureus. The following applies: Concentration 32 ug.mL-1; ASSAY_TEST Inhibition of Bacterial Growth; detection method Absorption (OD600); MEDIA CAMHB; plate type 384well; NBS; CORNING #3640; time 18 hr.
Experiment [2] concerns Escherichia coli. The following applies: Concentration 32 ug.mL-1; ASSAY_TEST Inhibition of Bacterial Growth; detection method Absorption (OD600); MEDIA CAMHB; plate type 384well; NBS; CORNING #3640; time 18 hr.

The Inhibition is the drop in the measured response relative to a control, in per cent.

Entries with a potency or affinity are not part of this list.

Turning to `C#CCN(C)c1nc(NCCCCC2CCN(Cc3ccccc3)CC2)c(C#N)cc1C#N`, the Inhibition in experiment [1] was 0.89%; in experiment [2] it was -7.65%.

With `O=C(N/N=C/c1ccc(Cl)cc1)c1cc2ccccc2[nH]1`, the Inhibition in experiment [1] stood at 1.43%; in experiment [2], 20.07%.

`N#CC1=C(N)Oc2c(ccc3ccccc23)C1c1cccc([N+](=O)[O-])c1` (configuration not stated): the Inhibition in experiment [1] was 17.39%; in experiment [2] it was -10.4%.

Turning to `Cn1c(C(=O)NCc2ccccc2)cc2cc(OCCCC3CCN(Cc4ccccc4)CC3)ccc21`, the Inhibition in experiment [1] is listed as 21.45%; in experiment [2] it was -9.22%.

With `Cc1ccc(C=C2N=C(c3ccccc3)OC2=O)cc1`, the Inhibition in experiment [1] is reported as 7.55%; in experiment [2], 3.61%.

As to `COc1ccc(C2c3ccc4ccccc4c3OC(=NBr)C2(Br)C#N)cc1OC` (configuration not stated), the Inhibition is recorded as 21.78% in experiment [1] and -14.95% in experiment [2].

Turning to `O=C(O)c1c[nH]c2ccccc12`, the Inhibition is given as -3.47% in experiment [1] and -2.29% in experiment [2].

As for `C#CCN(C)c1cc(C)nc(C)n1`, the Inhibition is on record as 21.48% in experiment [1] and -8.55% in experiment [2].

For the molecule `CCC(Cc1ccccc1)NNC(=O)c1cc2ccccc2[nH]1` (configuration not stated), the Inhibition is recorded as -3.17% in experiment [1] and -1.51% in experiment [2].

As for `O[C@H]1CC[C@H](NCc2ccccc2)CC1`, the Inhibition is 21.55% in experiment [1] and -7.34% in experiment [2].

Take `CCOc1nc(N)c(C#N)cc1C#N`: the Inhibition in experiment [1] is recorded as 33.34%; in experiment [2], -14.2%.

Regarding `N#CCC(=C(C#N)C#N)c1ccccc1`, the Inhibition in experiment [1] turned out to be 11.65%; in experiment [2] it was 4.41%.

`Nc1ccccc1C(=O)N/N=C/c1c[nH]c2ccccc12`: the Inhibition in experiment [1] amounted to 7.31%; in experiment [2], 5.27%.

With `NC(=O)c1cc2cc(OCc3ccccc3)ccc2[nH]1`, the Inhibition in experiment [1] is 21.34%; in experiment [2], -8.75%.

As to `O=C(O)n1ccc2ccccc21`, the Inhibition in experiment [1] amounted to 10.57%; in experiment [2], 9.43%.

With `COc1ccc2cc(C3C4=C(CC(C)(C)CC4=O)Oc4nc5c(c(N)c43)CCCC5)c(Cl)nc2c1` (configuration not stated), the results for the Inhibition in experiment [1] and in experiment [2] were 25.96% and 20.91%, respectively.

Turning to `Cn1cc(C(=O)NN)c2ccccc21`, the figures for the Inhibition in experiment [1] and in experiment [2] were 4.01% and 20.35%, respectively.

As for `CC(C)(C)OC(=O)Nc1ccc(Br)cn1`, the Inhibition in experiment [1] is reported as 40.42%; in experiment [2] it was -0.9%.

Consider `COC(=O)C1CCN(Cc2ccccc2)CC1`, for which the Inhibition is listed as 27.51% in experiment [1] and 11.49% in experiment [2].

On to `CN1C/C(=C\Br)n2c1c(C#N)cc(C#N)c2=O`, for which the results for the Inhibition in experiment [1] and in experiment [2] were 16.92% and -11.76%, respectively.

Regarding `CC(=O)NCCc1ccccc1`, the results for the Inhibition in experiment [1] and in experiment [2] were 12.71% and 11.94%, respectively.

As for `COC(=O)/C(=C/c1ccc(O)cc1)NC(=O)c1ccccc1`, the values for the Inhibition in experiment [1] and in experiment [2] were 4.82% and 15.96%, respectively.

Turning to `Cl.Nc1c2c(nc3c1C(c1c(Cl)cccc1Cl)c1ccc4ccccc4c1O3)CCCC2` (configuration not stated), the Inhibition is -3.18% in experiment [1] and -2.79% in experiment [2].

Turning to `N#CC1=C(N)Oc2ccc3ccccc3c2C1`, the Inhibition in experiment [1] is given as 5.91%; in experiment [2], -5.32%.

As to `COc1ccc2c(ccn2C)c1`, the Inhibition in experiment [1] worked out at 6.16%; in experiment [2] it was 8.07%.

Take `C#CCN(Cc1ccccc1)c1nc(N)c(C#N)c(-c2ccccc2)c1C#N`: the Inhibition is given as 11.64% in experiment [1] and -2.54% in experiment [2].

Turning to `COC(=O)C1(NC(=O)c2ccccc2)CC1c1ccccc1` (configuration not stated), the Inhibition in experiment [1] is 1.83%; in experiment [2], -4.02%.

On to `CC1(C)OS(=O)(=O)C2=C1NC(N)=C(C#N)C2c1ccccc1` (configuration not stated), for which the Inhibition in experiment [1] was 8.23%; in experiment [2], 10.42%.

On to `O=c1oc2cc(O)ccc2cc1-c1ccccc1`, for which the Inhibition in experiment [1] is 10.2%; in experiment [2] it was 2.31%.

As to `CCOC(=O)C1=C(C)OC(N)=C(C#N)C1c1ccccc1` (configuration not stated), the Inhibition is 25.42% in experiment [1] and -7.58% in experiment [2].

As for `Cc1cnc2ccc(Cl)cn12`, the Inhibition in experiment [1] is reported as 9.7%; in experiment [2] it was 8.76%.

Take `CC(C)(C)OC(=O)Nc1ccc(Cl)cn1`: the Inhibition in experiment [1] is listed as 37.58%; in experiment [2], -2.82%.

With `C#CC[n+]1ccccc1N.[Br-]`, the Inhibition came out at 6.4% in experiment [1] and 12.69% in experiment [2].

For `Clc1ccc(-c2cn3ccccc3n2)cc1`, the figures for the Inhibition in experiment [1] and in experiment [2] were 13.75% and 15.37%, respectively.

`CCOC(=O)c1cc2cc(OCc3ccccc3)ccc2[nH]1`: the Inhibition in experiment [1] turned out to be 7.82%; in experiment [2], 5.9%.

`N#Cc1c(N)nc(NCCCCC2CCN(Cc3ccccc3)CC2)c(C#N)c1-c1ccccc1`: the figures for the Inhibition in experiment [1] and in experiment [2] were 9.74% and -1.09%, respectively.

As to `Cn1ccnc1C1C2=C(CC(C)(C)CC2=O)Oc2nc3c(c(N)c21)CCCC3` (configuration not stated), the Inhibition in experiment [1] is 8.97%; in experiment [2] it was -15.11%.

In the case of `Cn1ccnc1C1c2ccc3cccnc3c2Oc2nc3c(c(N)c21)CCCCC3` (configuration not stated), the Inhibition is listed as 21.02% in experiment [1] and -10.34% in experiment [2].

For the molecule `C#CCN1CCc2nc3nc(N4CCCC4)c(C#N)cc3c(N)c2C1`, the Inhibition in experiment [1] is recorded as 24.32%; in experiment [2], -2.2%.

As for `N#Cc1cc(C#N)c(NCc2ccccc2)nc1N`, the Inhibition in experiment [1] is 27.12%; in experiment [2], -14.28%.

With `C=C=CCN(C)Cc1cc2ccccc2n1C.O=C(O)C(=O)O`, the figures for the Inhibition in experiment [1] and in experiment [2] were 31.58% and -19.52%, respectively.
